HT1080 IDH1KD tx: kills HT-1080 cells with IDH1 knockdown; HT-1080 IDH1 knockdown viability, ATP luminescence, 48 h; Potency, µM (top dose mostly 46.1 µM), for inactives: top-dose activity, negative = toxicity, usual class: cytotoxic; 360,000 tested, 2% active;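 further: potency means the concentration at half of the fitted maximal effect; 0% = DMSO wells and -100% = cell-free medium wells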
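Assay cells: HT-1080 with IDH1 knockdown, 750 per well, RPMI/5% FBS. Exposure: 48 h at 37 °C following 2 h pre-incubation. Read: CellTiter-Glo luminescence; fitted concentration-response, curve class assigned.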
ALOX12 inh: blocks human arachidonate 12S-lipoxygenase | P18054 | purified 12hLO, xylenol orange hydroperoxide absorbance | Potency, µM (doses to about 108 µM), for inactives: at the top dose activity change, negative = inhibition, actives largely listed as inhibitors | 580,000 tested, 1.1% active; further: potency means the concentration at half of the fitted maximal effect
Target sequence (P18054 whole entry, looked up): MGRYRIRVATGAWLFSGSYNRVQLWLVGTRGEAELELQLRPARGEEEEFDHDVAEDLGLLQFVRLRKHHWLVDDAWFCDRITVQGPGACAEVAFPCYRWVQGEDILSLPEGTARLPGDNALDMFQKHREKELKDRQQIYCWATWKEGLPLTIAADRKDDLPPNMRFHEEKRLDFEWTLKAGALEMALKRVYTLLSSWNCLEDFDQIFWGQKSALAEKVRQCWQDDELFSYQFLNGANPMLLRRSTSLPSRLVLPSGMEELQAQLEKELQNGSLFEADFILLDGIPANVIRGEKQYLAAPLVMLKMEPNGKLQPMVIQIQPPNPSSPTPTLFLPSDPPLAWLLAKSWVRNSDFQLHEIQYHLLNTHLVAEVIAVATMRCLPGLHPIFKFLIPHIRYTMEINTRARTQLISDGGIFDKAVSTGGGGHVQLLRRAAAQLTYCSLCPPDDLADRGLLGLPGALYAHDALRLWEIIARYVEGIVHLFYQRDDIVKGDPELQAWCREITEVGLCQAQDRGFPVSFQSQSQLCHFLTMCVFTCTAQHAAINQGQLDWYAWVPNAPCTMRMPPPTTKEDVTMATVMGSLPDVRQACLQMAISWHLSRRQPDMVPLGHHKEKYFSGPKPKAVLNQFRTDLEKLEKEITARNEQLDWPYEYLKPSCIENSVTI
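Purified human 12hLO (150 nM final) in 25 mM Hepes, 0.01% Triton X-100, pH 7.0 was preincubated 15 min at room temperature with compound. Then 40 uM arachidonic acid was added, 30 min. Hydroperoxide was read by Fe-XO absorbance ratio 573/405 nm.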
DT40 TDP1 no CPT: qHTS for Inhibitors of human tyrosyl-DNA phosphodiesterase 1 (TDP1): qHTS in cells in absence of CPT | DT40 Tdp1-/- hTDP1 cells, no CPT, ATP luminescence, 48 h | Potency, µM (titrated, usually from 46.2 µM), inactives show at the top dose activity change, negative = growth inhibition, hits mostly inhibitors | 420,000 tested, 15% active; further: potency means the concentration at half of the fitted maximal effect; nearly all actives have a fitted effect of over 55% in size
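Compound effects on proliferation are scored in DT40 Tdp1-/-;hTDP1 cells in the absence of CPT. ATP levels (CellTiter-Glo luminescence) are recorded after a ≥48 hr, 37 °C incubation.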
DT40 TDP1 CPT: DT40-hTDP1 cell growth loss with CPT; AID 686979; 420,000 tested, 12% active; chicken DT40 Tdp1-/-;hTDP1 cells + 20 nM CPT, ATP luminescence, 48 h; Potency, µM (titrated, usually from 46.2 µM), for inactives: at the top dose activity change, negative = growth inhibition, actives largely listed as inhibitors; further: potency means the concentration at half of the fitted maximal effect; nearly all actives have a fitted effect of over 55% in size
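Chicken DT40 Tdp1-/- cells complemented with human TDP1, 400 cells/well, exposed to compounds plus 20 nM camptothecin for at least 48 h at 37 C; viability read as ATP content by CellTiter-Glo luminescence.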
IL-1B inflam inh: inflammasome signaling inhibition, IL-1 beta readout; THP-1 LPS/ATP IL-1B secretion, AlphaLISA, 16 h; active compounds read low; activity change, % at 57.5 µM; AID 743279; 360,000 tested, 4.7% active; in the data active means activity change below about -50%; inconclusive means mostly about -30% to -49%
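Secreted IL-1B measured by AlphaLISA bead assay after 16 h compound exposure of THP-1 cells; compounds (final up to 57.5 uM) added 1 h before LPS (250 ng/mL) and ATP (1.25 mM) stimulation; lower signal means less secretion.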
HT1080NT lethal: kills 2HG-producing HT-1080-NT fibrosarcoma cells; Potency, µM (top dose mostly 46.1 µM), without a hit: at the top dose activity, negative = less viability, usual class: cytotoxic; AID 686970; HT-1080-NT fibrosarcoma viability, CellTiter-Glo ATP luminescence, 48 h; 360,000 tested, 1.6% active;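 further: NT is the 2HG producing partner of a matched IDH1 knockdown line; potency means the concentration at half of the fitted maximal effect; 0% = DMSO-treated cells and -100% = media-only wells without cells; nearly all actives have a fitted effect of over 55% in size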
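Luminescent CellTiter-Glo readout after 48 hours of compound exposure at 37 degrees C defined viability of HT-1080-NT cells. Activity was normalized to DMSO wells and cell-free media wells; concentration-response curves were fitted and assigned curve classes.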
Active calls of the source: *; u = inconclusive; x = not tested or not shown; [ ] = dose if it differs, or a comment. The sample as a whole holds a higher share of hits than the screen did. Unless noted, the call rests on the fitted dose curve; in most records, active means well fitted curve in the direction sought with a large enough effect; inconclusive means small, poorly fitted or top-dose-only effect, or another doubt; inactive means no such curve, though single readings can be large; an effect the other way counts as inactive or inconclusive. Unless noted, on the % scale 0 is the no-effect control and ±100 the full control effect.

SMILES | HT1080 IDH1KD tx | ALOX12 inh | DT40 TDP1 no CPT | DT40 TDP1 CPT | IL-1B inflam inh | HT1080NT lethal
COc1cccc(CNC(=O)c2cnc3sc(N4CCCC4)nn3c2=O)c1OC | x | 0% | -15% | 3% | x | x
Cc1ccc(O)c(C(CC(=O)NC2CCCCC2)c2ccccc2)c1 (stereo unspecified) | -21% | -11% | 23µM* | -67% | u | -8%
COc1cccc(CNC(=O)c2c(OC)cc(=O)n3c2CCN(C(=O)c2ccc(C)s2)CC3)c1 | x | 3% | -2% | 10% | x | x
CCOC1=C2[C@@H](CN(S(=O)(=O)c3ccc(C)cc3)[C@H]2c2ccccc2Cl)[C@H]2C(=O)N(C)C(=O)[C@H]2C1 | 5% | -2% | 16µM* | 26µM* | 0 | 0%
O=C(NN(c1ccccc1)c1ccccc1)c1cccs1 | x | -26% | x | x | x | x
COc1ccc(-c2csc3ncnc(N4CCN(c5ccccc5[N+](=O)[O-])CC4)c23)cc1 | -29% | x | 18µM* | u | -6 | -23%
COc1ccccc1-c1c(C)nn2c(N)c(-c3ccccc3)cnc12 | -22% | 17% | 5.8µM* | 6.5µM* | -74* | -13%
COc1cccc(-c2n[nH]c3c2CN(C(=O)c2oc(C)cc2C)CC3)c1 | x | 4% | x | x | x | x
CN(Cc1cccs1)C(=O)CC1CC2CCC1C2 (stereo unspecified) | x | 2% | x | x | x | x
Cc1nc2c(C(=O)NCCc3ccc(Cl)cc3)cnn2c(C)c1Cc1ccc(F)cc1 | x | -37% | u | 16µM* | x | x
CCCCC(=O)NNC(=S)NC(=O)CCC | -13% | -23% | u | u | -95* | -10%
C[C@]1(CO)[C@H]2Cc3sc(NC(=O)c4ccco4)nc3[C@@H](CC(=O)O)[C@]2(C)CC[C@H]1O | x | 14%[176 µM] | x | x | x | x
CC(C)C(O)C(C#N)CN1CCCC1 (stereo unspecified) | x | 4% | x | x | x | x
CN(Cc1ccccc1)C(=O)c1[nH]cnc1C(=O)Nc1nccs1 | 7% | 14% | -7% | u | -19 | 12%
COc1ccc(C(=O)NC2CCCc3c2cnn3-c2cc(F)cc(F)c2)c(OC)c1OC (stereo unspecified) | u | 20% | 15µM* | 16µM* | -7 | u
Cc1ccsc1-c1cc2nc(NCCCN(C)C)n(C)c(=O)c2s1 | u | u | 23µM* | 23µM* | 0 | 5.8µM*
O=C(COc1ncnc2c1cnn2-c1ccccc1)NC1CCS(=O)(=O)C1 (stereo unspecified) | x | 22% | x | x | x | x
CCCN(C(=O)CCc1cn(CCC)c2ccccc12)c1ccc(Oc2cccnc2)cc1 | x | -20% | x | x | x | x
CCN1CCN(C(=S)NC(CC(=O)c2ccccc2)c2ccccc2)CC1 (stereo unspecified) | -4% | 51% | -24% | 9% | u | -7%
COCCn1c(C)cc(C(=O)CSc2ccc3ccccc3n2)c1C | -14% | -28% | u | u | -4 | -16%
Clc1ccccc1-c1nn2c(-c3cc(-c4ccccc4)n[nH]3)nnc2s1 | x | x | 11µM* | 13µM* | x | x
COCC(C)NC(C(=O)Nc1ccc(Cl)c([N+](=O)[O-])c1)c1ccccc1 (stereo unspecified) | -6% | u | -27% | -11% | 10 | -1%
O=C(C[n+]1csc2ccccc21)c1cccc([N+](=O)[O-])c1 | x | x | 10µM* | 11µM* | x | x
COc1ccc(-n2cnc(N)c2C(=O)c2cccc([N+](=O)[O-])c2)cc1 | u | -9% | u | 16µM* | -3 | u
Cc1ccc(-n2ncc(C(=O)NCc3ccccn3)c2C2CCN(C(=O)OC(C)(C)C)CC2)c(C)c1 | x | -20% | 21µM* | u | x | x
SMILES | HT1080 IDH1KD tx | ALOX12 inh | DT40 TDP1 no CPT | DT40 TDP1 CPT | IL-1B inflam inh | HT1080NT lethal
CCOc1ccc(C(=O)C(C)OC(=O)Cn2cnc3ccccc3c2=O)cc1 (stereo unspecified) | x | 2% | x | x | x | x
CCCOc1ccc(C2c3c(-c4c(C)cc(C)cc4O)n[nH]c3C(=O)N2CCO)cc1 (stereo unspecified) | x | -9% | 23µM* | 21µM* | x | x
Cn1ccnc1CN[C@@H]1CO[C@H](CNC(=O)N2CCOCC2)[C@H]1O | x | 56%[176 µM] | x | x | x | x
Cc1ccccc1-c1nc(CN2CCC(C(=O)NC3CCN(Cc4ccccc4)CC3)CC2)c(C)o1 | -3% | 9% | u | 21µM* | -8 | 0%
CCn1c(-n2nc(C)c(C)c2C)nc2c1c(=O)n(Cc1ccc(OC)cc1)c(=O)n2C | x | -7% | x | x | x | x
O=[N+]([O-])c1ccc(Cl)c(C[n+]2cccc3ccccc32)c1 | -13% | -4% | 18µM* | 21µM* | 16 | -16%
COc1ccc(C(=O)c2sc(Nc3cccc(C)c3)nc2N)cc1OC | x | -21% | x | x | x | x
O=C(CSc1nnnn1-c1ccccc1)N(Cc1ccco1)C1=CCCCC1 | x | 14% | x | x | x | x
COc1cccc(C(=O)Nc2ccc3nc(SCC(=O)N4CCc5ccccc54)sc3c2)c1 | x | -5% | 4.6µM* | 3.3µM* | x | x
CN(C)S(=O)(=O)c1cccc(C(=O)Nc2ccc3c(c2)CCC3)c1 | -4% | -22% | 18µM* | 16µM* | -21 | -28%
COc1ccccc1CNC(=O)[C@@H]1CCCN1S(=O)(=O)c1ccccc1F | 12% | 4% | -6% | 8% | 4 | 23%
O=C(OCC(=O)N1CCN(C(=O)c2ccco2)CC1)c1cc(-c2cccc(Br)c2)nc2ccccc12 | -18% | u | -19% | u | -67* | -16%
COCCn1c(=O)c(-c2ccc(Cl)cc2)nc2cnc(OC)nc21 | x | 131% | u | 6% | x | x
COc1cc(C)c2c(c1C)C[C@H](C(C)C(=O)N1CCCCC1)CC2 (stereo partly specified) | x | 39%[176 µM] | x | x | x | x
Cc1nc2ccccc2nc1SCC(=O)c1ccccc1 | -6% | -15% | 7.3µM* | u | 15 | 1%
Cc1c(CC(=O)O)c(=O)oc2c(C)c(OCc3ccc(F)cc3)ccc12 | x | -15% | x | x | x | x
CCC(C)N(C(=O)CSc1nc(-c2cccs2)nc2ccccc12)C1CCS(=O)(=O)C1 (stereo unspecified) | u | -10% | 16µM* | u | -83* | -23%
Cc1ccc(NC(=O)c2nn(CC(C)C)c(=O)c3ccccc23)cc1S(=O)(=O)N1CCOCC1 | x | -7% | x | x | x | x
COc1cccc(C2CC(=O)Nc3cc(C)c(C)cc32)c1 (stereo unspecified) | -25% | -3% | 15µM* | u | 38 | u
CC(=O)Nc1ccc(S(=O)(=O)N(CCCN2CCOCC2)Cc2cccs2)cc1 | -2% | -16% | -4% | -3% | 1 | 4%

Bioassay records (PubChem BioAssay)
